13 compounds from PubChem BioAssay (NCATS) can be followed below.

Molecules are shown by their SMILES. Results filed as inconclusive are left out. Calls of active or inactive are those of the source. Unless noted, calls follow the shape of the dose curve; as a rule, active = well fitted curve in the direction sought with a large enough effect; inconclusive = small, poorly fitted or top-dose-only effect, or another doubt; inactive = no such curve, though single readings can be large; an effect the other way counts as inactive or inconclusive.

Experiment [1] can be described thus: qHTS Assay for Identification of Small Molecule Agonists for NFkB Signaling Pathway. (AID 624478).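 Also: compounds tested together with TNF alpha at its EC50 of 10 pM; 0% is about no effect.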 Put shortly: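 ME-180 cervical carcinoma, stable NFkB-RE beta-lactamase reporter; 1000 cells/well, overnight attachment; cpd + TNF alpha 10 pM final, 5 h 37 C; LiveBLAzer 2 h RT; FRET 460/530 nm, ex 405 nm.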
(Quantitative high-throughput screening tests each substance at several concentrations.)

The nature of experiment [2]: qHTS Assay for Identification of Small Molecule Antagonists for NFkB Signaling Pathway. (AID 624479; calls by dose curve;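 also: pathway stimulated with TNF alpha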; also: potency is read from the fitted curve at half-maximal effect).
Experiment [3] in a line: Cell Proliferation Assay against the TMD8 Cell Line (AID 651645).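 Also: cells exposed to compound for 48 h before reading.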 The conditions noted are these: TMD8 DLBCL cell line proliferation/viability; at 46.1 µM (top of the series) unless noted. In a few lines:
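Cell viability of the ABC DLBCL line TMD8 is measured by CellTiter-Glo luminescence following a 48-hour incubation with compound. Percent activity uses DMSO as 100% and 9.2 uM bortezomib (final) as 0%.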

Experiment [4] can be described thus: Cell Proliferation Assay against the HBL1 Cell Line (AID 651646).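 Also: cells exposed to compound for 48 h before reading.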 The conditions noted are these: HBL1 DLBCL cells; at 46.1 µM (top of the series) unless noted. Put shortly:
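500 log-phase HBL1 cells per well in phenol red-free RPMI with 5% FBS were treated with compounds for 48 h at 37 °C, 5% CO2. Viability was read by CellTiter-Glo luminescence, normalized to DMSO (100%) and 9.2 uM bortezomib final (0%).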

In experiment [5] the target is Tyrosine-protein kinase Yes (Homo sapiens) (UniProt P07947). As to the kind of experiment: qHTS for small molecule inhibitors of Yes1 kinase: Primary Screen (AID 686947). Also: nearly all actives have a fitted effect of over 60% in size. Also: potency is read from the fitted curve at half-maximal effect. Put shortly:
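Yes1 (4 nM) preincubated 20 min with compound, then 60 min room-temperature reaction with 0.1 mM ATP and 0.3 mg/mL poly(E4Y) in pH 7.5 Tris, 10 mM MgCl2. ADP measured by ADP-Glo luminescence, normalised to enzyme/no-enzyme controls.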

Experiment [6] can be described thus: qHTS for small molecule inhibitors of Yes1 kinase: Counter Assay (AID 686950).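 Also: no kinase present so only ADP-Glo detection of a fixed ADP amount is tested; luminescence from ADP-Glo reporting ADP in a fixed ATP and ADP mixture; 0% = DMSO wells with ATP plus ADP and -100% = ATP-only wells without ADP.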 In a few lines:
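Enzyme-free ADP-Glo interference check: compounds were preincubated 20 min in buffer, then an ATP/ADP mix (0.08 mM ATP, 0.02 mM ADP final) was added for 60 min at room temperature before two-step ADP-Glo luminescence detection.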

Experiment [7] is described as follows: Cell Proliferation Assay against the TMD8 Cell Line (Caspase readout at 8 hrs) (AID 651713).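 Also: 0% = DMSO and 100% = 9.2 µM bortezomib caspase signal.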 Put shortly: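 Seed log-phase TMD8 cells, add compound by pin tool, incubate 8 h at 37C under 5% CO2, equilibrate to room temperature, add Caspase-Glo, wait 15 min, read luminescence; percent activity uses DMSO and 9.2 uM bortezomib controls.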
A short description of experiment [8]: Cell Proliferation Assay against the TMD8 Cell Line (Caspase readout at 16 hrs) (AID 651712). Also: potency is read from the fitted curve at half-maximal effect. Put shortly: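 TMD8 cells (500/well) in phenol-red-free RPMI with glutamine, 5% FBS, were exposed to compounds for 16 h at 37 °C. Caspase 3/7 activation was read by Caspase-Glo luminescence; percent activity normalised to DMSO (0%) and 9.2 uM bortezomib final (100%).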

Chain of Tyrosine-protein kinase Yes (Homo sapiens) (P07947 whole entry, looked up): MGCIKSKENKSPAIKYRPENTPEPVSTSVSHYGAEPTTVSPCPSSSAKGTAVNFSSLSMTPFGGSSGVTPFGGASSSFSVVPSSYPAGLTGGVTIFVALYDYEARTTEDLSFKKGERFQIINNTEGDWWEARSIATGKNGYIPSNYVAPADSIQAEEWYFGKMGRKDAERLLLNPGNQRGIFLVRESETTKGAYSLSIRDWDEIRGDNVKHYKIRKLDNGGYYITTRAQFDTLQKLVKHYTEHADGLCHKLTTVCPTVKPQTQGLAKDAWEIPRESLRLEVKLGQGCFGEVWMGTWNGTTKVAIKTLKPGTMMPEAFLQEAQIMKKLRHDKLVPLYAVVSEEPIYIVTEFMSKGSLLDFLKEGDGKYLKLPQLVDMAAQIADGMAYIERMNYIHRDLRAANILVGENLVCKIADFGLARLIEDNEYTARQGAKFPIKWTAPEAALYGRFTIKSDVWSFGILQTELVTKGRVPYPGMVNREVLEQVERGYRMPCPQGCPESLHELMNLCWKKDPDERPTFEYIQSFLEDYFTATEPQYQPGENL

On to `Cc1c(CN2CCN(C(=O)C(C)C)CC2)sc2c(N3CCOCC3)nc(-c3cnc(N)nc3)nc12`, for which the result in experiment [1] and in experiment [6] was inactive. In addition, the Potency entry in experiment [2] was “inactive”. In experiment [3], the viability (% of control) stood at 3.51%. Moreover, the viability, percent of control in experiment [4] was 45.6%. Moreover, in experiment [5], the Potency was 0.244 µM (active).
In the case of `O=c1ncn2nc(Sc3ccc(F)cc3F)ccc2c1-c1c(Cl)cccc1Cl`, the outcome in experiment [1] and in experiment [6] was inactive. Further, the Potency result in experiment [2], in experiment [7] and in experiment [5] was “inactive” in each case. Further, the viability (% of control) in experiment [3] was 65.5%. For the same compound, in experiment [4], the viability, percent of control was 62.3%.
Turning to `C[C@]12CC[C@H](O)CC1=CC[C@@H]1[C@H]2CC[C@]2(C)C(c3cccnc3)=CC[C@H]12`, the call in experiment [1] and in experiment [6] was inactive. Also, the Potency result in experiment [2], in experiment [7] and in experiment [5] was “inactive” each time. Also, the viability (% of control) in experiment [3] was found to be 29.5%. Further, the viability, percent of control in experiment [4] worked out at 52.7%.
As for `CCc1cncnc1N1CCN(Cc2nc3ccc(C(F)(F)F)cc3[nH]2)CC1`, the compound was classed as inactive in experiment [1] and in experiment [6]. For the same compound, the Potency result in experiment [2], in experiment [7] and in experiment [5] was “inactive” throughout. Moreover, the viability (% of control) in experiment [3] is 56.3%. The viability, percent of control in experiment [4] is 82.4%.
Consider `CCN(CCCO)CCCOc1ccc2c(Nc3cc(CC(=O)Nc4cccc(F)c4)[nH]n3)ncnc2c1`, for which the compound was classed as inactive in experiment [1] and in experiment [6]. The Potency result in experiment [2], in experiment [8] and in experiment [7] was “inactive” each time. Further, the viability, percent of control in experiment [4] was 67.6%. Also, the Potency in experiment [5] was 0.387 µM (active).
As to `CNCc1ccc(-c2[nH]c3cc(F)cc4c3c2CCNC4=O)cc1`, the outcome in experiment [1] and in experiment [6] was inactive. Also, the Potency in experiment [2] was 21.1 µM (active); in experiment [5], 0.308 µM (active). Besides, the viability (% of control) in experiment [3] is 79.6%. Further, the viability, percent of control in experiment [4] was 73.9%.
Regarding `OC[C@H](Cc1ccccc1)Nc1nc(Oc2ccc3c(c2)CCC3)nc2c1ncn2Cc1ccc(-c2ccccc2)cc1`, the outcome in experiment [1] and in experiment [6] was inactive. For the same compound, the Potency result in experiment [2] and in experiment [5] was “inactive” each time. Also, the viability (% of control) in experiment [3] worked out at 54.4%. In addition, the viability, percent of control in experiment [4] turned out to be 35.2%.
In the case of `COc1cc(Oc2ccnc3cc(OC)c(OC)cc23)ccc1NC(=O)NC(C)c1nccs1` (centres undefined), the result in experiment [1] and in experiment [6] was inactive. In experiment [2], the Potency was 16.8 µM (active). The viability (% of control) in experiment [3] stood at 69%. In experiment [4], the viability, percent of control was 59.4%.
Consider `CCC(=O)N[C@H]1CC[C@H](C(=O)N(C)c2ccc(-c3nc4ccccc4o3)cc2)C1`, for which the outcome in experiment [1] and in experiment [6] was inactive. Besides, the Potency entry in experiment [2], in experiment [8] and in experiment [7] was “inactive” throughout. In experiment [3], the viability (% of control) turned out to be 77.3%. Besides, in experiment [4], the viability, percent of control stood at 74.7%.
With `COc1nc(-c2ccc3c(c2)OCO3)n(-c2ccc(NC(=O)CSc3ccccc3)cc2)n1`, the call in experiment [1] and in experiment [6] was inactive. The Potency result in experiment [2], in experiment [7] and in experiment [5] was “inactive” throughout. In addition, the viability (% of control) in experiment [3] was 60.1%. Also, in experiment [4], the viability, percent of control was determined as 68.5%.
Take `NC(=O)c1ccc(I)c([N+](=O)[O-])c1`: the outcome in experiment [1] and in experiment [6] was inactive. Also, the Potency result in experiment [2], in experiment [8] and in experiment [7] was “inactive” each time. In addition, the viability (% of control) in experiment [3] amounted to 92.9%. For the same compound, the viability, percent of control in experiment [4] stood at 76.7%.
With `COc1cccc2cc(-c3nc(C4CCC(C(=O)O)CC4)n4ncnc(N)c34)[nH]c12` (centres undefined), the result in experiment [1] and in experiment [6] was inactive. The Potency entry in experiment [2] was “inactive”. The viability (% of control) in experiment [3] was 18.4%. The viability, percent of control in experiment [4] is 58.5%. Besides, the Potency in experiment [5] is 0.0688 µM (active).
Turning to `Cc1ccnc(NS(=O)(=O)c2ccc(NC(=O)Nc3ccc(S(=O)(=O)Nc4nccc(C)n4)cc3)cc2)n1`, the compound was called inactive in experiment [1] and in experiment [6]. In addition, the Potency in experiment [2] was 16.8 µM (active); in experiment [8], 23.5 µM (active). Moreover, the viability (% of control) in experiment [3] amounted to 48.6%. In addition, the Potency entry in experiment [7] was “inactive”.
